Assay [1] has as its target human Thyroid Receptor alpha (THRa1), THRA (gene 7067) (UniProt P10827). The assay is described as follows: ATG_THRa1_TRANS: Attagene TRANS-FACTORIAL HepG2 Assay for human Thyroid Receptor alpha (THRa1) (AID 2283014; active = hit-call score of the fitted dose curve at least 0.9, where 1 is the maximum). Put shortly: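 Reporter transcript induction, read by capillary electrophoresis of 6-FAM-labelled RT-PCR products, reflects activity of a transfected THRa1-Gal4 fusion in HepG2 liver cells. Cells were dosed for 24 h; activity was fitted in the positive direction against DMSO.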

Read-out in assay [2]: E-selectin (Homo sapiens) (UniProt P16581)
The assay is described as follows: BSK_3C_Eselectin: BioMAP Diversity Plus: 3C Assay for Eselectin Biomarker Activity (AID 2283015).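 For outcome: cell surface E-selectin protein quantified by ELISA 24 h after dosing.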 The conditions noted are these: primary human endothelial cells (HUVEC); actives raise or lower the signal. Put shortly: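 ELISA read-out of E-selectin on endothelial monolayers after 24 h chemical treatment. Human umbilical vein primary cells served as the system, with DMSO defining baseline activity for bidirectional fitting.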

Read-out in assay [3]: Interleukin-1 alpha (IL1a), IL1A (gene 3552)
Nature of the assay: BSK_BE3C_IL1a: BioMAP Diversity Plus: BE3C Assay for Interleukin-1 alpha (IL1a) Biomarker Activity (AID 2283016). Particulars: primary human bronchial epithelial cells; actives raise or lower the signal. Put shortly: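 Human primary bronchial epithelial cells (BE3C system) were dosed with compound and IL-1a measured by ELISA 24 h later. Activity was fitted bidirectionally against DMSO baseline; cytotoxicity was tracked in parallel cultures by SRB total-protein staining.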

Read-out in assay [4]: Monocyte Chemoattractant Protein-1 (MCP1), CCL2 (gene 6347)
Nature of the assay: BSK_3C_MCP1: BioMAP Diversity Plus: 3C Assay for Monocyte Chemoattractant Protein-1 (MCP1) Biomarker Activity (AID 2283017). The conditions noted are these: primary human endothelial cells (HUVEC); actives raise or lower the signal. Put shortly:
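ELISA read-out of MCP-1 from human umbilical vein endothelial cell cultures harvested 24 h post-dosing. Gain or loss of signal was fitted relative to DMSO.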

Read-out in assay [5]: Monocyte Chemoattractant Protein-1 (MCP1), CCL2 (gene 6347)
The assay is described as follows: BSK_4H_MCP1: BioMAP Diversity Plus: 4H Assay for Monocyte Chemoattractant Protein-1 (MCP1) Biomarker Activity (AID 2283018). Particulars: primary human endothelial cells (HUVEC); actives raise or lower the signal. Put shortly:
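Human umbilical vein endothelial cells (4H system) dosed with chemical; MCP-1 measured by ELISA 24 h after dosing. Bidirectional curve fitting against DMSO negative control as baseline; parallel SRB total-protein staining tracks overt cytotoxicity.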

Read-out in assay [6]: Human Leukocyte Antigen - DR isotype (HLADR), HLA-DRA (gene 3122)
The assay is described as follows: BSK_3C_HLADR: BioMAP Diversity Plus: 3C Assay for Human Leukocyte Antigen - DR isotype (HLADR) Biomarker Activity (AID 2283019). The conditions noted are these: primary human endothelial cells (HUVEC); actives raise or lower the signal. Put shortly: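 ELISA readout of surface HLA-DR on human umbilical vein endothelium, taken 24 h after chemical treatment. Gain- and loss-of-signal were both fitted relative to DMSO.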

Read-out in assay [7]: Interleukin-8 (IL8), CXCL8 (gene 3576)
Nature of the assay: BSK_3C_IL8: BioMAP Diversity Plus: 3C Assay for Interleukin-8 (IL8) Biomarker Activity (AID 2283020). Particulars: primary human endothelial cells (HUVEC); actives raise or lower the signal. Put shortly: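 Primary human umbilical vein endothelial cells (3C system) were exposed to test chemical for 24 h, then IL-8 was quantified by ELISA. Responses were fitted bidirectionally against DMSO vehicle as baseline.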

Assay [8] deals with Retinoic acid receptor RXR-alpha (Homo sapiens) (UniProt P19793). The assay is described as follows: ATG_RXRa_TRANS: Attagene TRANS-FACTORIAL HepG2 Assay for human Retinoid X Receptor alpha (RXRa) (AID 2283012; active = hit-call score of the fitted dose curve at least 0.9, where 1 is the maximum). Put shortly: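 HepG2 cells transiently transfected with multiplexed GAL4-UAS reporter units and chimeric NR-GAL4 fusions, dosed 24 h. Reporter mRNA measured by RT-PCR, FAM labelling, HpaI digestion and capillary electrophoresis; gain-of-signal fitted relative to DMSO baseline.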

Read-out in assay [9]: Monokine induced gamma interferon (MIG), CXCL9 (gene 4283)
The assay is described as follows: BSK_3C_MIG: BioMAP Diversity Plus: 3C Assay for Monokine induced gamma interferon (MIG) Biomarker Activity (AID 2283021).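 For AC50: MIG protein level measured by immunoassay in the treated endothelial cultures.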 Particulars: primary human endothelial cells (HUVEC); actives raise or lower the signal. Put shortly:
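Primary human umbilical vein endothelial cells in the 3C system were exposed to chemical for 24 h, after which MIG was quantified by ELISA. Activity was fitted bidirectionally against DMSO as negative control and baseline.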

The text below walks through data of PubChem BioAssay (EPA / NIEHS).

The structures appear in SMILES notation. Values joined by “and” are separate entries in the source; they are usually repeats but may differ in a detail not shown here. Equal values may be shown once. Results filed as inconclusive are left out. Active and inactive are the calls of the source. Rule for the calls, unless noted: active = hit-call score of the fitted dose curve at least 0.9, where 1 is the maximum; inactive = score below 0.9.

Sequence of E-selectin (Homo sapiens) (P16581 whole entry, looked up): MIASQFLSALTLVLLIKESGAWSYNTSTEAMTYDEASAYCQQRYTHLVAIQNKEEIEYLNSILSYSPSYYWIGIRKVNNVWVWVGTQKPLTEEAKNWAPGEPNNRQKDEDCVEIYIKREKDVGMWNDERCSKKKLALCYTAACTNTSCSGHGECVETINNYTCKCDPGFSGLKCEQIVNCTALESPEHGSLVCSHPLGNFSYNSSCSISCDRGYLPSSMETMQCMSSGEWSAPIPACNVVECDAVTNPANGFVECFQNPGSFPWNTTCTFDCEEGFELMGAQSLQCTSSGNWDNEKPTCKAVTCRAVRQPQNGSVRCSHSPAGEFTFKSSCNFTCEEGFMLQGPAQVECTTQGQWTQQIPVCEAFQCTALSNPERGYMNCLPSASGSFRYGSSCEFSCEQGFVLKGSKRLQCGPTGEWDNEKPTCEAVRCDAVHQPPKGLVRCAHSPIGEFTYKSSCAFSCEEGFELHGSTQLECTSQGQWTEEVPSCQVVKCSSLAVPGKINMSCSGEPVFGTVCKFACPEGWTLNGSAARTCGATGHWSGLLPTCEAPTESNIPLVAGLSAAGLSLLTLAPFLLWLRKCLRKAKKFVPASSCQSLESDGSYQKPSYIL
Sequence of human Thyroid Receptor alpha (THRa1), THRA (gene 7067) (P10827 whole entry, looked up, the tested form may be a part): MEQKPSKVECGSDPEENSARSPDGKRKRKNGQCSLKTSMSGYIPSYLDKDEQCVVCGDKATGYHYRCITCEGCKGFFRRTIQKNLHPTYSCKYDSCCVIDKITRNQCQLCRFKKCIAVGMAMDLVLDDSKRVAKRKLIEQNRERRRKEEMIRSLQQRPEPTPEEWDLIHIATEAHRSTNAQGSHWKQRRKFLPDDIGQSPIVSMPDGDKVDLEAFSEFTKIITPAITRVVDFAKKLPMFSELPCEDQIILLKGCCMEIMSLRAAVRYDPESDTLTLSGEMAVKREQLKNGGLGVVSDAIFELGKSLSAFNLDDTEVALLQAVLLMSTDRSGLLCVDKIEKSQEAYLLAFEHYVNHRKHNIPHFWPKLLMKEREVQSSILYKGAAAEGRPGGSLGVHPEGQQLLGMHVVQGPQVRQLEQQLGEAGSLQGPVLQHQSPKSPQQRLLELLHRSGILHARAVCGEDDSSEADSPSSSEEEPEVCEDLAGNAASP
Sequence of Retinoic acid receptor RXR-alpha (Homo sapiens) (P19793 whole entry, looked up, the tested form may be a part): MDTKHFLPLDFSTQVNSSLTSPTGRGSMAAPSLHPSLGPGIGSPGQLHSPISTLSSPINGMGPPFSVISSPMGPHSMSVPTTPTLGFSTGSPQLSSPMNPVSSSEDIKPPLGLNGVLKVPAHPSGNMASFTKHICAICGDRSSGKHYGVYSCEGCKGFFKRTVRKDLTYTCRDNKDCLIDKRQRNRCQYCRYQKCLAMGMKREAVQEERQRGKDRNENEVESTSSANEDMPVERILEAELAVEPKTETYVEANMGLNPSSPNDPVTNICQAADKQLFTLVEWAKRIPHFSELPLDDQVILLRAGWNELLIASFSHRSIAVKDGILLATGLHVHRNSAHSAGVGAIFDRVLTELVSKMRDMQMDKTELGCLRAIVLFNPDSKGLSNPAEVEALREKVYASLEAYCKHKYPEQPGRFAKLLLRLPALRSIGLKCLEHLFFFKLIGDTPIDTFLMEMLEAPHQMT

For `CCOC(=O)c1ccc(O)cc1`, the call in assay [1], in assay [2], in [3], in assay [4], in [5] and in assay [6] was inactive. Besides, the result in assay [7] was inactive.
What is called AC50 is the midpoint of the concentration-response curve, whichever way the signal moves. As to `CCOC(=O)C(C)Oc1ccc(Oc2nc3ccc(Cl)cc3o2)cc1` (stereo not given), the molecule was classed as inactive in assay [8], in assay [1], in [2], in [3], in assay [5] and in assay [7]. In addition, the half-maximal activity concentration (AC50) in [6] is 20 µM (active).
As for `COc1c(Cl)ccc(Cl)c1C(=O)O`, the result in [1], in assay [2], in assay [3], in assay [5], in [6] and in [7] was inactive. For the same molecule, the outcome in assay [9] was inactive.
Regarding `CC(C)(c1ccc(O)cc1)c1ccc(O)cc1`, the outcome in assay [1], in assay [2], in assay [3], in assay [5], in [6] and in assay [7] was inactive.
For the molecule `C[C@]12CC[C@@H]3c4ccc(O)cc4C[C@@H](CCCCCCCCCS(=O)CCCC(F)(F)C(F)(F)F)[C@H]3[C@@H]1CC[C@@H]2O` (stereo not given in full), the outcome in assay [1], in [2], in assay [3], in assay [5], in assay [6] and in [7] was inactive.
As for `CC(=O)[C@H]1CC[C@H]2[C@@H]3CCC4=CC(=O)CC[C@]4(C)[C@H]3CC[C@]12C`, the half-maximal activity concentration (AC50) was 10.1 µM (active) in assay [2], 12.7 µM (active) in assay [5], 20 µM (active) in assay [6] and 20 µM (active) in assay [7]. In assay [3], the outcome was inactive.
With `COCCO`, the outcome in assay [2], in assay [3], in [4], in [5], in [6] and in assay [7] was inactive. In addition, in [9], the outcome was inactive.
In the case of `CC(C)CCCCCCc1ccc(O)cc1`, in [1], the molecule was classed as inactive. Further, the AC50 was 8.72 µM (active) in assay [2]; 26.7 µM (active) in [3]; 7.07 µM (active) in assay [5]; 9.6 µM (active) in assay [6]; 8.35 µM (active) in [7].
As for `CCCN(CCC)c1c([N+](=O)[O-])cc(C(F)(F)F)c(N)c1[N+](=O)[O-]`, the outcome in assay [1] was inactive. For the same molecule, the concentration at half-maximal activity (AC50) was 14.9 µM (active) in [2]; 31.3 µM (active) in [3]; 29.7 µM (active) in assay [5]; 18.4 µM (active) in assay [6]; 32.9 µM (active) in assay [7].
As for `N#CSCSc1nc2ccccc2s1`, in [1], the result was inactive. For the same molecule, the AC50 is 7.25 µM (active) and 9.01 µM (active) in assay [2]; 6.07 µM (active) and 10.3 µM (active) in assay [3]; 4.06 µM (active) and 12.2 µM (active) in assay [5]; 2.3 µM (active) and 5.63 µM (active) in assay [6]; 8.35 µM (active) and 14.4 µM (active) in assay [7].
On to `CCN(Cc1c(F)cccc1Cl)c1c([N+](=O)[O-])cc(C(F)(F)F)cc1[N+](=O)[O-]`, for which the result in assay [2], in assay [3], in [7] and in assay [9] was inactive. Further, the AC50 was 11.3 µM (active) in [5] and 5.69 µM (active) in assay [6].
As for `N[C@@H](Cc1cc(I)c(Oc2ccc(O)c(I)c2)c(I)c1)C(=O)O`, the result in assay [2], in assay [3], in assay [5], in [6], in assay [7] and in [9] was inactive.
Regarding `CCOC(=O)[C@H](C)Oc1ccc(Oc2nc3ccc(Cl)cc3o2)cc1`, the outcome in [2], in assay [3], in assay [4], in [5], in assay [7] and in assay [9] was inactive. For the same molecule, the AC50 in assay [6] was 7.25 µM (active).
For `CCCCOCCOCCOCc1cc2c(cc1CCC)OCO2`, the outcome in assay [2], in [3], in assay [5], in [6] and in assay [7] was inactive.
For the molecule `CCN(CC)C(=O)c1cccc(C)c1`, the molecule was called inactive in assay [1], in assay [2], in assay [3], in assay [5], in [6] and in assay [7].
Turning to `CCCOC(=O)c1ccc(C(=O)OCCC)nc1`, the molecule was classed as inactive in [1], in [2], in assay [3], in assay [5], in [6] and in [7]. The outcome in assay [9] was inactive.
With `C=CCOC(Cn1ccnc1)c1ccc(Cl)cc1Cl` (stereo not given), the result in assay [2], in assay [3] and in assay [7] was inactive. The AC50 in assay [5] is 27.7 µM (active); in assay [6], 13.6 µM (active).
Regarding `CCCCCCC(C)OC(=O)COc1nc(F)c(Cl)c(N)c1Cl` (stereo not given), the AC50 in assay [2] is 31.4 µM (active); in [4] it was 30.8 µM (active); in assay [5] it was 32.3 µM (active); in [6] it was 31.6 µM (active); in [7] it was 36.5 µM (active); in assay [9] it was 37.7 µM (active). For the same molecule, the outcome in assay [3] was inactive.
As to `CSC(=O)c1cccc2nnsc12`, the call in assay [1], in assay [2], in assay [3], in assay [5], in assay [6] and in assay [7] was inactive.
As for `COC(=O)c1ccc(I)cc1S(=O)(=O)NC(=O)Nc1nc(C)nc(OC)n1`, the outcome in [2], in [3], in [5], in [6] and in assay [7] was inactive.
For `C#CCOC(=O)[C@@H](C)Oc1ccc(Oc2ncc(Cl)cc2F)cc1`, the result in assay [2], in assay [3], in assay [4], in [5], in assay [6] and in assay [7] was inactive.
For `O=C(c1ccc(O)cc1O)c1ccc(O)cc1O`, the molecule was called inactive in assay [1], in assay [2], in assay [3], in assay [5], in assay [6] and in [7].
On to `O=C(O)c1ccccc1`, for which the result in assay [2], in assay [3], in assay [5], in assay [6] and in assay [7] was inactive.
Take `C[C@]12C[C@H](O)[C@H]3[C@@H](CCC4=CC(=O)CC[C@@]43C)[C@@H]1CC[C@@H]2C(=O)CO`: the molecule was classed as inactive in assay [1], in assay [2], in assay [3], in assay [5], in assay [6] and in assay [7]. Besides, in assay [9], the outcome was inactive.
`CCCCOC(=O)C(C)Oc1ccc(Oc2ccc(C(F)(F)F)cn2)cc1` (stereo not given): the outcome in [1], in [2], in [3], in [5], in [6] and in assay [7] was inactive. Further, in [9], the outcome was inactive.
As to `COC(=O)c1ccccc1C(=O)O`, the call in assay [1], in assay [2], in assay [3], in assay [5] and in assay [7] was inactive. Moreover, in assay [6], the AC50 is 9.98 µM (active).
As to `COC(=O)c1ccccc1S(=O)(=O)NC(=O)Nc1nc(OC(F)F)cc(OC(F)F)n1`, the outcome in assay [2], in [3], in [5], in [6] and in assay [7] was inactive.
In the case of `CCCCOC(=O)[C@@H](C)Oc1ccc(Oc2ccc(C(F)(F)F)cn2)cc1`, the result in assay [1], in assay [2], in assay [3], in assay [5], in [6] and in assay [7] was inactive.
As for `COc1nc(C)nc(NC(=O)NS(=O)(=O)c2ccccc2OCCCl)n1`, the outcome in assay [2], in [3], in [4], in [5], in assay [6] and in assay [7] was inactive. The outcome in assay [9] was inactive.
Turning to `O=C(O)C1(C(=O)Nc2ccc(Cl)cc2Cl)CC1`, the outcome in assay [2], in [3], in assay [5] and in [7] was inactive. In assay [6], the AC50 is 4.68 µM (active).
As to `C#C[C@]1(O)CC[C@H]2[C@@H]3CCC4=CC(=O)CC[C@@H]4[C@H]3CC[C@@]21CC`, the outcome in [1], in assay [2], in assay [3], in assay [5] and in assay [7] was inactive. The half-maximal activity concentration (AC50) in [6] was 20 µM (active).
`CCOC(=O)C(C)Oc1ccc(Oc2cnc3cc(Cl)ccc3n2)cc1` (stereo not given): the result in assay [2], in assay [3], in assay [5], in assay [6], in [7] and in assay [9] was inactive.
